Experimental data published in article PMC5540273 (PLoS ONE, 2017).
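Further: KINOMEscan kinase panel screen.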

The compounds below were run on CDC2L2. Conditions: concentration: 1 μM, replicates: in singlicate; n = 1.
With `Cn1cncc1-c1cc2c(Nc3ccc(OCc4ccccc4)cc3)ncnc2cn1` [GW281179] the “%Inh” value was 17%. For `CNc1nc(-c2ccc3c(N)n[nH]c3c2)cc(N2C[C@@H](C(=O)NC3CCCCC3)OC[C@H]2C)n1` [GSK2375584], the “%Inh” value was 25%. For `COc1cccc(C2=C(Nc3cc(Cl)c(O)c(Cl)c3)C(=O)NC2=O)c1` [SB-390767], the “%Inh” value was 0%. With `Cn1cnc2c(N)ncnc21` [SKF-97623] the “%Inh” value was 0%. In the case of `O=c1cc(N2CCOCC2)nc2n(Cc3ccccc3F)ccn12` [GSK2297428], the “%Inh” value is reported as 12%. For `COc1ccc(-c2coc3ccc(-c4nnc(C)o4)cc23)cc1`, the “%Inh” value was 0%. With `Cc1ccccc1-c1cc(-c2c[nH]nc2-c2ccccn2)ccn1` [GW680061] the “%Inh” value was 9%. For `Nc1cccc(-c2ccc3c(N)n[nH]c3c2)n1` [GSK2192730], the “%Inh” value was 22%. With `CNC(=O)c1ccc(C)c(-n2c(C)cc(OCc3ccc(F)cc3F)c(Br)c2=O)c1` the “%Inh” value was 0%. In the case of `O=C(Nc1n[nH]c2nc(-c3ccco3)c(Br)cc12)C1CCN(Cc2ccccc2)C1.O=C(O)[C@H](O)[C@@H](O)C(=O)O` (stereo not drawn) [SB-742034], the “%Inh” value is reported as 36%. In the case of `NS(=O)(=O)c1cccc(N/C=C2\C(=O)Nc3ccc(S(=O)(=O)Cc4c(Cl)cccc4Cl)cc32)c1` [GSK398099], the “%Inh” value is reported as 9%. With `c1ccc(-c2ccnc3[nH]ccc23)cc1` [SB-693578] the “%Inh” value was 6%. With `CNc1nc(-c2ccc3c(N)n[nH]c3c2)cc(N2C[C@@H](C(=O)Nc3ccccc3)CC[C@H]2C)n1` [GSK2298859] the “%Inh” value was 21%. With `COC(=O)c1cccc(NC(=O)NC2CCN(c3ccnc(Nc4ccc(OC)cc4)n3)C2)c1` (stereo not drawn) [GSK1379746] the “%Inh” value was 32%. In the case of `COc1ccc(Nc2nccc(-c3ccc(NC(=O)c4cc5cc(F)ccc5[nH]4)cc3)n2)cc1` [GSK1229496], the “%Inh” value is reported as 14%. `Cl.Cl.Cl.N#Cc1ccc(CCNc2nccc(-c3cccc(CN4CCNCC4)c3)n2)cc1` [GSK2137462] was tested, and the “%Inh” value was 6%. With `O=C(Nc1n[nH]c2cc(-c3ccsc3)ccc12)C1CC1` [SB-732932] the “%Inh” value was 3%. `COc1ccc(Nc2nccc(N3CCC(NC(=O)c4cc5ccccc5s4)C3)n2)cc1` (stereo not drawn) [GSK1379738] was tested, and the “%Inh” value was 17%. In the case of `COc1ccc2cc(-c3nc(-c4ccccc4C(C)C)[nH]c3-c3ccncc3)ccc2c1` [SB-660566], the “%Inh” value is reported as 2%. In the case of `CC[C@@H]1CO[C@H](C(=O)Nc2ccccc2)CN1c1cc(-c2ccc3c(N)n[nH]c3c2)nc(NC)n1` [GSK2376236], the “%Inh” value is reported as 14%. With `Cc1ccc(NC(=O)c2ccc(Cl)cc2)cc1-c1ccc(C(=O)Nc2ccncc2)cc1` [GSK1398467] the “%Inh” value was 24%. `COc1cccc(NC(=O)Nc2ccc(C)c(-c3ccc(C(=O)Nc4ccncc4)cc3)c2)c1` [GSK1398474] was tested, and the “%Inh” value was 15%. In the case of `COc1ccc(CSc2nnc(-c3ccc4c(c3)CCO4)o2)cc1`, the “%Inh” value is reported as 0%. In the case of `Cc1cccc2c(-c3ccncn3)c(-c3ccc(F)cc3)nn12` [GW515532], the “%Inh” value is reported as 3%.
